The results in this text go back to PubChem BioAssay (NCATS).

Values without a mark were called inactive. Calls of active or inactive are those of the source. No rule for the calls is given here. Some results are limits rather than exact numbers.
Potency is read from the fitted curve at half-maximal effect.

For the assay, the system named is HIV-1 nucleocapsid protein NCp7 (binding to TG oligonucleotide). The assay can be described thus: HIV Nucleocapsid (AID 346).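 Also: potency is for inhibitors that block NC binding and lower polarization.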 The settings on record: HIV-1 NC / fluorescein-TGTGTGTG probe, fluorescence polarization. The method in brief: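 Inhibition of nucleocapsid binding to single-stranded 5'-TGTGTGTG probe (10 nM) was measured by fluorescence polarization after 1 hr at room temperature with 100 nM protein under high-salt, zinc-containing, reducing conditions.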
As for `O=C(c1cccc(F)c1)N1CCC[C@@]2(CCN(c3ccccc3)C2)C1`, the Potency was > 20 µM.
`CN(C)c1nc(-c2cccnc2)nc2ccccc12`: the Potency was > 20 µM.
Then `N#CCCn1c(=O)cnc2cnc(N3CCNCC3)nc21`, with > 20 µM; and `Cn1cc(-c2nc3cnc(N4CCOCC4)nc3n(C3CC3)c2=O)c2ccccc21`, with > 20 µM.
Then `CC(=O)N1CCC2(CCCN(C(c3ccccc3)c3ccccc3)C2)CC1`, with > 20 µM.
As to `FC(F)(F)c1ccccc1-c1cncnc1NCc1ccccc1`, the Potency is > 20 µM.
As for `CN1CCN(c2ncc3nc(-c4ccccc4)c(=O)n(-c4ccccc4)c3n2)CC1`, the Potency is > 20 µM.
Then `N#Cc1ccc(CN2CC3(CCN(C(=O)c4cccc(F)c4)CC3)C2)cc1`, with > 20 µM; and `O=C(c1ccncc1)N1CCC[C@@]2(CCN(c3ccccn3)C2)C1`, with > 20 µM; and `O=C(Nc1ccccc1)N1CC2(CCN(C(=O)c3cc(C(F)(F)F)cc(C(F)(F)F)c3)CC2)C1`, with > 20 µM.
Then `O=C(c1ccco1)N1CCC2(CCCN(c3ncccn3)C2)CC1`, with > 20 µM; and `Cn1cccc1C(=O)N1CCC2(CC1)CN(C(c1ccccc1)c1ccccc1)C2`, with > 20 µM.
In the case of `CN(C)c1ncc2nc(-c3ccc(Cl)cc3)c(=O)n(-c3ccccc3)c2n1` it was > 4 µM; in that of `Cc1noc(C)c1-c1cc(NCCN2CCOCC2)ncn1`, > 20 µM; in that of `CN(C)c1ncc2nc(CCc3ccccc3)c(=O)n(Cc3cccs3)c2n1`, > 20 µM.
Turning to `O=c1c(-c2ccc(F)c(F)c2)nc2cncnc2n1C1CC1`, the Potency is > 20 µM.
Then `O=C(c1ccco1)N1CCC2(CC1)CN(c1ccc(-c3ccccc3)cc1)C2`, with > 20 µM; and `O=C(c1cccc(F)c1)N1CCC2(CCCN(Cc3cc(C(F)(F)F)cc(C(F)(F)F)c3)C2)CC1`, with > 20 µM.
In the case of `COc1ccc2[nH]cc(CCNc3ncncc3-c3ccccc3OC)c2c1` it was > 20 µM; in that of `O=c1cnc2cnc(N3CCOCC3)nc2n1Cc1cccs1`, > 20 µM; in that of `O=C(Oc1ccccc1)N1CCC[C@@]2(CCN(c3ccncc3)C2)C1`, > 20 µM.
In the case of `COc1ccccc1CNc1ncnc2ccc(-c3ccccc3CN(C)C)cc12` it was > 20 µM.
Consider `c1ccc(-c2cccc(N3CCCC4(CCNCC4)C3)c2)cc1`, for which the Potency was > 20 µM.
For the molecule `Cc1ccccc1-c1cc(N2CCN(C)CC2)ncn1`, the Potency is > 20 µM.
In the case of `CN(C)c1ncc2nc(-c3cccs3)c(=O)n(CCC#N)c2n1` it was 0.319 µM (active); in that of `c1csc(CNc2ccnc(-c3ccoc3)n2)c1`, > 20 µM; in that of `COc1ccc(C(=O)N2CCC[C@@]3(CCN(C(=O)Nc4ccccc4)C3)C2)cc1`, > 20 µM.
As to `CS(=O)(=O)Nc1cccc(-c2nc(NC3CC3)c3ccccc3n2)c1`, the Potency is > 20 µM.
Then `COc1cccc(-c2ccc3ncnc(NCc4cccs4)c3c2)c1`, with > 20 µM.
In the case of `COCCNc1ncnc2ccc(-c3ccccc3CN(C)C)cc12` it was > 20 µM; in that of `COc1cccc(Cn2c(=O)c(-c3cccs3)nc3cnc(N(C)C)nc32)c1`, > 20 µM; in that of `O=C(c1csnn1)N1CCC2(CCCN(c3ccccc3)C2)CC1`, > 20 µM.
In the case of `COc1ccc(-n2c(=O)c(-c3cccs3)nc3cnc(OC)nc32)cc1` it was > 20 µM; in that of `N#CCCn1c(=O)c(-c2ccccc2)nc2cnc(Oc3cccc(Cl)c3)nc21`, > 20 µM; in that of `COCCNc1cc(-c2c(C)noc2C)ncn1`, > 20 µM.
Take `Cc1noc(C)c1C(=O)N1CCC2(CCCN(c3ccccc3)C2)CC1`: the Potency was > 20 µM.
In the case of `COc1ccc(C(=O)N2CCC3(CCN(Cc4ccncc4)CC3)CC2)cc1` it was > 20 µM; in that of `Cc1cccc(CNc2cc(-c3ccc(C(=O)N(C)C)cc3)ncn2)c1`, > 20 µM.
In the case of `CN(C)C(=O)c1ccc(-c2cncnc2Nc2ccccc2)cc1` it was > 20 µM.
